This passage reports growth results from PubChem BioAssay (NCI).

Some test systems named below: SR leukemia; OVCAR-8 ovarian; OVCAR-5 ovarian; OVCAR-4 ovarian; SK-OV-3 ovarian; IGROV1 ovarian; OVCAR-3 ovarian; HS 578T breast; NCI/ADR-RES ovarian; RPMI-8226 leukemia.
What all share (assay): NCI-60 one-dose screen, 48 h (100 = growth as untreated, 0 = no growth, -100 = all killed)
Conditions in all cases: 10 µM

About 83,000 compounds went through this panel and 20% of them were active in at least one assay; those are over-represented in the sample as a whole.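 The endpoint reported here, percent growth, reads 100 for growth as untreated, 0 for no net growth and -100 for all cells dead.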 A number with no mark means an inactive call. Active and inactive are the calls of the source. Rule for the calls: active = growth percent below 10; inactive = the rest.

Take `CC(=O)[C@H]1CC[C@]2(C)[C@@H]1CC[C@@H]1[C@@]3(C)CC(CCC#N)(CCC#N)C(=O)C(C)(C)[C@@H]3CC[C@]12C`: the growth with SR leukemia is 101%; in the assay on OVCAR-8 ovarian, 106%; with OVCAR-5 ovarian it was 88.5%; in the assay with OVCAR-4 ovarian, 87.2%; in the assay with SK-OV-3 ovarian it was 103%; in the assay with IGROV1 ovarian, 98.4%. In addition, the growth is 107% in the assay on OVCAR-3 ovarian, 90.5% in the assay with HS 578T breast and 90.5% with NCI/ADR-RES ovarian.

Consider `CCCCN(CCCC)C(=O)[C@H](CC)[C@@H]1CC[C@@H](C)[C@@H]([C@H](C)[C@@H](O)[C@@H](C)C(=O)[C@H](CC)C2O[C@]3(C=C[C@@H](O)[C@]4(CC[C@@](C)([C@H]5CC[C@](O)(CC)[C@H](C)O5)O4)O3)[C@H](C)C[C@@H]2C)O1` (stereo not given in full), for which the growth is 27% in the assay on SR leukemia; 12.5% in the assay on OVCAR-8 ovarian; 24% with OVCAR-5 ovarian; 9.88% (active) in the assay on OVCAR-4 ovarian; -8.58% (active) in the assay on SK-OV-3 ovarian; 20.1% in the assay with IGROV1 ovarian. Further, the results for the growth in the assay on OVCAR-3 ovarian, in the assay with HS 578T breast and with NCI/ADR-RES ovarian were 4.13% (active), 14.5% and 25.4%, respectively.

For the compound `c1cncc(-c2csc(-c3c[nH]c4ccccc34)n2)c1`, the growth with SR leukemia is 70%; in the assay on OVCAR-8 ovarian, 95.8%; with OVCAR-5 ovarian it was 95.6%; with OVCAR-4 ovarian it was 79.1%; in the assay with SK-OV-3 ovarian, 79.3%; in the assay on IGROV1 ovarian it was 68.8%. Moreover, the growth was 85.6% in the assay with OVCAR-3 ovarian, 90.6% in the assay with HS 578T breast and 94.7% in the assay with NCI/ADR-RES ovarian.

`Cc1ccc(-n2c(C)nn3c(=O)c4c5c(sc4nc23)CN(C)CC5)cc1`: the growth in the assay with SR leukemia was 104%; in the assay with OVCAR-8 ovarian, 103%; with OVCAR-5 ovarian, 98.8%; in the assay with OVCAR-4 ovarian, 102%; with SK-OV-3 ovarian it was 95.1%; with IGROV1 ovarian it was 101%. Besides, the growth was 96.7% in the assay with OVCAR-3 ovarian, 107% with HS 578T breast and 101% in the assay on NCI/ADR-RES ovarian.

Regarding `Cc1[nH]c2ccccc2c1/C=N/Nc1ncnc2sc3c(c12)CCN(CC(=O)OC(C)(C)C)C3`, the growth was 23.4% with SR leukemia; 69% with OVCAR-8 ovarian; 130% in the assay on OVCAR-5 ovarian; 104% with OVCAR-4 ovarian; 108% in the assay with SK-OV-3 ovarian; 79.8% in the assay on IGROV1 ovarian. In addition, the values for the growth in the assay with OVCAR-3 ovarian, with HS 578T breast and with NCI/ADR-RES ovarian were 83.1%, 77.7% and 66.1%, respectively.

For the compound `Cc1c2cnccc2c(C)c2c1c1cc(O)ccc1n2C(C)C`, the growth was -17.1% (active) with SR leukemia; 7.98% (active) in the assay with OVCAR-8 ovarian; 69.2% in the assay on OVCAR-5 ovarian; 25% in the assay on OVCAR-4 ovarian; -15.7% (active) in the assay with SK-OV-3 ovarian; 7.7% (active) with IGROV1 ovarian. Besides, the growth with OVCAR-3 ovarian was 21.5%; with HS 578T breast it was 3.64% (active); with NCI/ADR-RES ovarian, 1.26% (active).

`CC(C)(C)c1ccc(S(=O)(=O)Oc2ccc(NC(=O)C3CCCCC3)cc2)cc1`: the growth in the assay with SR leukemia is 42.6%; with RPMI-8226 leukemia, 13.6%; in the assay on OVCAR-8 ovarian, 51%; in the assay on OVCAR-4 ovarian it was 47.5%; in the assay with IGROV1 ovarian it was 76.3%; in the assay on OVCAR-3 ovarian, 40.7%. In addition, the growth in the assay with HS 578T breast was 81.4%; in the assay on NCI/ADR-RES ovarian, 29.8%.

Consider `Cc1cc(Cl)ccc1Nc1nc(C(F)(F)F)ccc1C(=O)N/N=C/c1cccc(O)c1`, for which the growth in the assay with SR leukemia was -13% (active); in the assay with OVCAR-8 ovarian, 62.6%; with OVCAR-5 ovarian it was 51.1%; in the assay with OVCAR-4 ovarian it was 33.8%; in the assay with SK-OV-3 ovarian, 38.8%; in the assay with IGROV1 ovarian, 27.7%. Besides, the growth in the assay on OVCAR-3 ovarian was 35.9%; in the assay with HS 578T breast it was -17.5% (active); in the assay with NCI/ADR-RES ovarian it was 26.6%.

For the compound `COC(=O)C1OC1c1cc([N+](=O)[O-])ccc1OC` (stereo not given), the growth in the assay with SR leukemia was 84.4%; in the assay on OVCAR-8 ovarian, 105%; in the assay on OVCAR-5 ovarian, 105%; in the assay with OVCAR-4 ovarian, 101%; with SK-OV-3 ovarian, 92.1%; with IGROV1 ovarian, 93%. Moreover, the growth was 109% in the assay on OVCAR-3 ovarian, 111% with HS 578T breast and 101% in the assay with NCI/ADR-RES ovarian.

For the compound `O=C1c2c(c3c4ccccc4n(CCCCCCN4CCOCC4)c3c3[nH]c4ccccc4c23)C(=O)N1O`, the growth in the assay on SR leukemia was -26.2% (active); with OVCAR-8 ovarian it was 3.72% (active); in the assay on OVCAR-5 ovarian it was 127%; in the assay on OVCAR-4 ovarian it was 103%; in the assay with SK-OV-3 ovarian, 93%; in the assay on IGROV1 ovarian it was 40.6%. The results for the growth in the assay on OVCAR-3 ovarian, in the assay with HS 578T breast and in the assay with NCI/ADR-RES ovarian were 88.7%, 106% and 43.9%, respectively.

`O=C(CCCCNC(=O)c1nc(-c2ccccc2)n(-c2ccccc2)n1)NO`: the growth with SR leukemia was 76%; in the assay with OVCAR-8 ovarian, 51%; in the assay with OVCAR-5 ovarian, 85%; in the assay with OVCAR-4 ovarian it was 90.6%; in the assay with SK-OV-3 ovarian, 13.2%; in the assay with IGROV1 ovarian it was 89.2%. Further, the results for the growth in the assay on OVCAR-3 ovarian, in the assay with HS 578T breast and with NCI/ADR-RES ovarian were 70.1%, 60.8% and 87.6%, respectively.

Regarding `CCc1ccc(C2=NN(c3ccc(S(C)(=O)=O)cc3)C(=O)CC2)cc1`, the growth in the assay on SR leukemia was 4.42% (active); with OVCAR-8 ovarian, 39.1%; in the assay on OVCAR-5 ovarian, 48.7%; in the assay on OVCAR-4 ovarian, 76.2%; with SK-OV-3 ovarian, 28.7%; in the assay with IGROV1 ovarian it was 37.4%. Moreover, the growth with OVCAR-3 ovarian is -13.6% (active); with HS 578T breast it was -0.675% (active); in the assay with NCI/ADR-RES ovarian, 6.7% (active).

Regarding `Cc1ccc(C2=NN(c3ccc(S(C)(=O)=O)cc3)C(=O)CC2)cc1`, the growth in the assay on SR leukemia is 4.47% (active); in the assay with OVCAR-8 ovarian it was 31.8%; in the assay on OVCAR-5 ovarian it was 53.1%; with OVCAR-4 ovarian it was 60.8%; with SK-OV-3 ovarian, 19.9%; in the assay on IGROV1 ovarian it was 59.2%. The growth in the assay on OVCAR-3 ovarian was -14.7% (active); in the assay on HS 578T breast, -1.17% (active); in the assay on NCI/ADR-RES ovarian, 6.72% (active).

As to `CN1C(=O)C2(Nc3cc(Cl)ccc3S2)c2cc(Cl)ccc21` (stereo not given), the growth in the assay with SR leukemia is 70.6%; in the assay on OVCAR-8 ovarian it was 97.4%; with OVCAR-5 ovarian, 107%; in the assay with OVCAR-4 ovarian it was 70.3%; with SK-OV-3 ovarian it was 96.1%; in the assay on IGROV1 ovarian, 102%. Further, the growth with OVCAR-3 ovarian was 95.9%; in the assay on HS 578T breast it was 91.1%; with NCI/ADR-RES ovarian it was 93.6%.
